Source: PubChem BioAssay (NMMLSC)
GRK2 aptamer HTS: compounds blocking aptamer binding on GRK2 – biochemical, human GRK2, bead flow cytometry, HTS, primary screen. Beta-adrenergic receptor kinase 1 (Homo sapiens), P25098. FAM-aptamer displacement from GRK2. inhibition of aptamer binding, % at 10 µM. 0.59% of 330,000 active. AID 488847, 2010;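 active means inhibition of aptamer binding above 40%, roughly 3 SD of noise, on plates passing a quality check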;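 further: median bead fluorescence of bound FAM aptamer so fluorescent compounds give negative values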
MEKK3 PB1 HTS: modulators of MEKK3-MEK5 PB1 binding, primary screen, biochemical, wildtype MEKK3, multiplex bead flow cytometry, Alexa488-MEK5; AID 1529, 2009; bead-based flow cytometry, Alexa488-MEK5 binding to MEKK3; actives lie on both sides; 0 = blocked by unlabeled MEK5, 100 = vehicle; 1.4% of 290,000 active; binding response (% of control), % at 10 µM; Mitogen-activated protein kinase kinase kinase 3 (Homo sapiens), Q99759;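 active means binding response more than 3 SD above or below the average of its plate-row segment, actives on both sides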;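 further: Alexa488 bead fluorescence after subtracting the streptavidin-only scavenger bead signal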
MEKK2wt PB1 HTS: modulators of MEK5 binding to wildtype MEKK2, primary screen, biochemical, multiplex bead flow cytometry, Alexa488-MEK5; Mitogen-activated protein kinase kinase kinase 2 (Homo sapiens), Q9Y2U5; Alexa488-MEK5 binding to MEKK2 WT; actives lie on both sides; binding response (% of control), % at 10 µM; 1.1% of 290,000 active; in the data active means binding response below about 67% or above about 130%
B2AR ag: beta2AR agonists driving receptor internalization, primary screen, cell-based, FAP fluorogen, flow cytometry | Beta-2 adrenergic receptor (Homo sapiens), P07550 | AID 504454, 2011 | Am2.2-beta2AR cells | 0.43% of 340,000 active | response, % (concentration not given with the values);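 active means response above a set limit, near 3 SD of response in nonfluorescent compounds, cut at about 42% in these data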
Target sequence (P07550 whole entry, looked up): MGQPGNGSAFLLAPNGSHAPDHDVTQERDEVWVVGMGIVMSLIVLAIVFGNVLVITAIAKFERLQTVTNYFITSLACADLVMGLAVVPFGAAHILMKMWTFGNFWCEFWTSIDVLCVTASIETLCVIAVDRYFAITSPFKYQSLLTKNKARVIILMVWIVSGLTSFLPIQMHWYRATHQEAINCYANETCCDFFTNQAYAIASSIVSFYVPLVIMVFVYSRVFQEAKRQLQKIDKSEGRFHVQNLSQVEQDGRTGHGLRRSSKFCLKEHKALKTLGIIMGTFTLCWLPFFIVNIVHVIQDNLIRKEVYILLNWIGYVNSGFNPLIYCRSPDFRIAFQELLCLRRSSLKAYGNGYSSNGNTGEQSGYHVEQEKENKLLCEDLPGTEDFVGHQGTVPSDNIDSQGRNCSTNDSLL
MEKK2 mut-MEK5: MEK5 binding signal on mutant MEKK2 PB1, primary screen, biochemical, multiplex bead flow cytometry, Alexa488-MEK5 | Alexa488-MEK5 binding to MEKK2 mutant | percent response, % at 10 µM | 0.35% of 290,000 active; in the data active means percent response above about 24%, passing the limit was not always enough
* = called active by the depositor; . = no result shown; [ ] = dose if it differs, or a comment. Rows were chosen to be rich in hits. Some 2.9% of all compounds tested hit in one or more screens of this group.

SMILES	GRK2 aptamer HTS	MEKK3 PB1 HTS	MEKK2wt PB1 HTS	B2AR ag	MEKK2 mut-MEK5
CCCOc1ccc(C(=O)Nc2ccc(N3CCN(C(=O)c4ccco4)CC3)cc2)cc1	2	100	100	7	4
COc1ccccc1C(=O)Nc1ccc2c(c1)nc1n2CCN(C2CCCCC2)C1	0	92	-12*	14	12
CCc1ccc(NS(=O)(=O)c2ccc3[nH]cc(C(=O)N4CCc5ccccc54)c(=O)c3c2)cc1	41*	117	101	18	0
COc1cc(Cl)c(NC2=CC(=O)C(=O)c3ccccc32)c(OC)c1	4	.	.	22	.
CN(C)S(=O)(=O)c1ccc(-c2csc(N/N=C/c3ccco3)n2)cc1	0	122	117	25	20
COC(=O)CS(=O)(=O)c1ccsc1C(=O)Nc1ccc(F)cc1	0	113	103	3	-2
COc1ccc(-c2oc3ccccc3c2C(=O)OCc2ccccc2)cc1	0	104	104	0	-2
CCc1[nH]nc2c1C(Cc1ccccc1)C(C#N)=C(N)O2 (configuration not stated)	1	99	98	-1	2
CCc1nc(N2CCN(C(C)=O)CC2)c2c3c(sc2n1)CC(C(C)(C)C)CC3 (configuration not stated)	1	101	107	6	4
OC[C@@H](O)[C@@H](O[C@H]1O[C@H](CO)[C@@H](O)[C@H](O)[C@H]1O)[C@H](O)[C@@H](O)CO	5	81	-4.0*	6	5
NN1C(=O)NC(c2ccccc2)(c2ccccc2)C1=O	0	106	104	2	9
COc1ccccc1/C=C/CN1CCCC(CO)(Cc2cccc(Cl)c2)C1 (configuration not stated)	3	111	190*	-2	60*
O=[N+]([O-])c1ccc(N2CCN(c3cccc(Cl)c3)CC2)cn1	2	101	91	2	-7
Cc1cccc([C@H]2[C@@H]3C=CCC[C@@H]3C(=O)N2Cc2ccccc2)c1	0	.	.	1	.
Cc1c(C)n(C)c2ccc(C(=O)NCCCN3CCN(c4ccc(F)cc4)CC3)cc12	0	98	134*	-2	7
C[C@H](CO)N1C[C@H](C)[C@@H](CN(C)C(=O)Nc2ccc(C(F)(F)F)cc2)Oc2c(NS(=O)(=O)c3ccccc3)cccc2C1=O	0	.	.	-3	.
NC(=O)[C@@H]1CC2(CC(c3cccc(NC(=O)[C@H]4CCC(=O)N4)c3)=NO2)CN1C(=O)COc1ccc(Cl)cc1 (some centres not stated)	1	93	94	-3	3
N#CN1CCC(NS(=O)(=O)c2ccc(C(F)(F)F)cc2)C1 (configuration not stated)	0	.	.	-10	.
CC(=O)c1cccc(NC(=O)C(OC(=O)c2cccs2)c2ccccc2)c1 (configuration not stated)	0	102	110	-5	-1
COc1ccc(CCNC(=O)Cc2ccc(OC)c(OC)c2)cc1OC	1	96	95	5	1
Cc1cccn2c(=O)c3cc(C(=O)NC4CCCC4)c(=N)n(CCc4ccccc4)c3nc12	6	100	107	79*	3
Cc1ccc(C(=O)NCC(=O)NC23CC4CC(CC(C4)C2)C3)cc1	0	98	100	-4	5
CC1(C)C(=O)OC(C(=O)c2ccc(Cl)cc2)C(C)(C)C1=O (configuration not stated)	100*	96	95	-3	-2
COc1ccc(-c2nn(-c3ccccc3)cc2C(=O)OCC(=O)c2ccc(C)c([N+](=O)[O-])c2)cc1	0	102	104	-17	4
CC(=O)N1CC(C(=O)Nc2ccc3c(c2)OCO3)Oc2ccccc21 (configuration not stated)	0	.	.	2	.
SMILES	GRK2 aptamer HTS	MEKK3 PB1 HTS	MEKK2wt PB1 HTS	B2AR ag	MEKK2 mut-MEK5
Cc1nnc(SCC(=O)Nc2sc3c(c2C#N)CCCC3)[nH]c1=O	2	104	104	0	12
O=C(O)CC1(CC(=O)Nc2ccc3ccccc3n2)CCCCC1	4	100	97	-1	0
CCOc1c(OC(C)=O)ccc(/C=C2\N=C(SCC)SC2=O)c1[N+](=O)[O-]	100*	103	100	10	3
O=C(C=Cc1ccccn1)c1ccccc1O	.	.	.	49*	.
CCN(C(=O)c1cc2c(=O)[nH]c3ccc(C)cc3c2s1)c1cccc(C)c1	0	127	113	-3	28
O=C1c2cccc3cccc(c23)C(=O)N1CC1CCN(CC(O)COc2ccc3ccccc3c2)CC1 (configuration not stated)	0	.	.	82*	.
CN(C)CCN(C(=O)c1cc(Cl)sc1Cl)c1nc2ccc(F)cc2s1	0	112	118	5	25
CCCCC(CC)CNC(=O)C(Cc1ccccc1)NS(=O)(=O)c1ccc2c(c1)CCC(=O)N2 (configuration not stated)	1	100	98	14	-3
Cc1cccc(N(CC(N)=O)C2SC(=O)N(c3ccccc3)C2=O)c1 (configuration not stated)	1	99	97	0	0
CCCCN1C(=O)C2(NNc3ccccc3O2)c2ccccc21 (configuration not stated)	2	108	54*	-187	20
COc1ccc(CCN(C)CC(O)COC(c2ccc(F)cc2)c2ccc(F)cc2)cc1OC (configuration not stated)	0	101	145*	5	13
Cc1ccc(C)c(S(=O)(=O)N=Nc2c(O)[nH]c3ccccc23)c1	0	103	95	-2	-3
O=C(O)COc1ccc(/C=N/NC(=O)c2ccc(-c3csc(Nc4ccc(Cl)cc4)n3)cc2)cc1	.	60*[inhibitor]	73	4	-7
Cc1nnc(SCC(=O)N/N=C/c2cn(-c3ccccc3)nc2-c2ccccc2)n1-c1ccccc1	4	97	93	64*	1
Cc1nc2c(Br)cc(Br)cc2cc1O	0	106	104	57*	3
CN1CCc2nc(SCC(=O)Nc3ccc(F)cc3)c(C#N)cc2C1	57*	101	80	.	7
Oc1oc(-c2cccc3ccccc23)nc1/C=N/c1nccs1	0	130*	104	1	1
CCCN1CCc2c(sc(NC(=O)c3ccc(S(=O)(=O)N4CCN(C(=O)OCC)CC4)cc3)c2C(N)=O)C1	0	102	4.0*	-190	4
O=C1C=CC(O)(c2cc(=O)c3c(O)cc(O)cc3o2)C=C1	0	106	104	45*	-2
CN(c1ccccc1)c1ccc(/C=C/[N+](=O)[O-])cc1	2	104	89	88*	-2
CCN(CC)Cc1cc2[nH]c3c4ccc(Cl)cc4ncc3c2cc1OC	.	96	163*	3	38*
